Among the data in PubChem BioAssay (NCI) are growth inhibition values, retold here.

About 79,000 compounds went through this panel and 15% of them were active in at least one assay; those are over-represented in the sample as a whole. A number with no mark means an inactive call. The source made the active and inactive calls. Cut-off read from the data, not from the text of the source: active = growth inhibition above about 70%; inactive = the rest.

A short description of assay [1]: NCI Yeast Anticancer Drug Screen. Data for the rad50 strain (AID 155).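 Note: 0% = growth of vehicle-only cultures of the same strain.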 The note with it: S. cerevisiae rad50 strain growth inhibition, hits give high values. The procedure, abridged: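 Inhibition values express reduced yeast growth in compound-treated cultures relative to vehicle-treated controls.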
A short description of assay [2]: NCI Yeast Anticancer Drug Screen. Data for the mec2-1 strain (AID 157). The conditions noted are these: S. cerevisiae mec2-1 strain, hits give high values. The procedure, abridged: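 Growth inhibition is read against vehicle-treated controls after compound exposure of the mec2-1 yeast strain, which is defective in DNA damage repair or cell cycle control.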
Assay [3] in a line: NCI Yeast Anticancer Drug Screen. Data for the sgs1 mgt1 strain (AID 161).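 Note: 0% = growth of cultures given vehicle only.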 The note with it: S. cerevisiae sgs1 mgt1 strain, hits give high values. The procedure, abridged:
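Percent growth inhibition was derived by comparing compound-exposed mutant yeast with vehicle-exposed cultures. The strain carries alterations in DNA damage repair.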

Assay [4] in a line: NCI Yeast Anticancer Drug Screen. Data for the cln2 rad14 strain (AID 165).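 Note: 0% = growth equal to vehicle treated cultures.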 The note with it: S. cerevisiae cln2 rad14 strain, hits give high values. The procedure, abridged:
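Growth inhibition, relative to vehicle-treated controls, is the read-out. The test organism is a yeast strain with defined genetic alterations, cln2 rad14.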

Assay [5] is described as follows: NCI Yeast Anticancer Drug Screen. Data for the bub3 strain (AID 167). The conditions noted are these: S. cerevisiae bub3 mutant strain, hits give high values. In short, it runs like this: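 Steps: expose the mutant yeast strain to compound; grow alongside vehicle-treated cultures; measure growth; express inhibition against the vehicle cultures.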
Assay [6] in a line: NCI Yeast Anticancer Drug Screen. Data for the mlh1 rad18 strain (AID 175). The note with it: S. cerevisiae mlh1 rad18 strain growth inhibition, hits give high values. The procedure, abridged: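 Cells of a genetically altered yeast strain, deficient in DNA damage repair, were treated with compound. Their growth was then compared with that of vehicle-treated cultures to give inhibition.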

Where [7] appears, read: at 5.0 µM (retest, dose inferred, filed as 0.5).
Setting [8] is: at 50.0 µM (retest, dose inferred, filed as 5.0).

In the case of `BrCc1ccc2ncccc2c1`, the growth inhibition was 5% in assay [1] (setting [7]); 98% (active) in assay [1] (setting [8]); 98.5% (active) in assay [1] (at 50.0 µM); 4% in assay [2] (setting [7]); 99% (active) in assay [2] (setting [8]); 98.9% (active) in assay [2] (at 50.0 µM). Also, the growth inhibition in assay [3] (setting [7]) was 6%; in assay [3] (setting [8]), 98% (active); in assay [3] (at 50.0 µM), 99% (active); in assay [4] (setting [7]), 11%; in assay [4] (setting [8]) it was 99% (active); in assay [4] (at 50.0 µM), 98.5% (active). The growth inhibition in assay [5] (setting [7]) was 3%; in assay [5] (setting [8]), 99% (active); in assay [5] (at 50.0 µM), 99% (active); in assay [6] (setting [7]), 1%; in assay [6] (setting [8]), 99% (active); in assay [6] (at 50.0 µM), 98.5% (active).
Consider `O=C(N/N=C/c1ccc(F)cc1)c1ccc(N(CCCl)CCCl)cc1`, for which the growth inhibition in assay [1] (setting [7]) was -7%; in assay [1] (setting [8]) it was -5%; in assay [1] (at 50.0 µM) it was 38.9%; in assay [2] (setting [7]), -12%; in assay [2] (setting [8]) it was -11%; in assay [2] (at 50.0 µM) it was 18.2%. Moreover, the growth inhibition in assay [3] (setting [7]) was -20%; in assay [3] (setting [8]) it was 2%; in assay [3] (at 50.0 µM) it was 56.8%; in assay [4] (setting [7]), -26%; in assay [4] (setting [8]), -34%; in assay [4] (at 50.0 µM), 25.2%. Further, the growth inhibition is -3% in assay [5] (setting [7]); 3% in assay [5] (setting [8]); 27.8% in assay [5] (at 50.0 µM); -3% in assay [6] (setting [7]); -8% in assay [6] (setting [8]); 59.3% in assay [6] (at 50.0 µM).
For `CC[C@@]1(O)C(=O)OCc2c1cc1n(c2=O)Cc2cc3cc4c(cc3nc2-1)OCO4`, the growth inhibition in assay [1] (setting [7]) is 95% (active); in assay [1] (setting [8]), 92% (active); in assay [1] (at 50.0 µM), 72.4% (active); in assay [2] (setting [7]), 97% (active); in assay [2] (setting [8]) it was 94% (active); in assay [2] (at 50.0 µM), 81.3% (active). The growth inhibition in assay [3] (setting [7]) was 91% (active); in assay [3] (setting [8]) it was 85% (active); in assay [3] (at 50.0 µM), 80.9% (active); in assay [4] (setting [7]), 48%; in assay [4] (setting [8]), 47%; in assay [4] (at 50.0 µM), 71.7% (active). The growth inhibition in assay [5] (setting [7]) was 85% (active); in assay [5] (setting [8]), 83% (active); in assay [5] (at 50.0 µM), 74.3% (active); in assay [6] (setting [7]), 91% (active); in assay [6] (setting [8]), 89% (active); in assay [6] (at 50.0 µM) it was 34.4%.
In the case of `O=c1oc2ccccc2c(O)c1C(c1ccc(-c2ccccc2)cc1)c1c(O)c2ccccc2oc1=O`, the growth inhibition in assay [1] (setting [7]) was 9%; in assay [1] (setting [8]), 52%; in assay [1] (at 50.0 µM), 78.1% (active); in assay [2] (setting [7]) it was 7%; in assay [2] (setting [8]), 97% (active); in assay [2] (at 50.0 µM), 89.8% (active). The growth inhibition was -16% in assay [3] (setting [7]); 97% (active) in assay [3] (setting [8]); 81.6% (active) in assay [3] (at 50.0 µM); 19% in assay [4] (setting [7]); 97% (active) in assay [4] (setting [8]); 85.2% (active) in assay [4] (at 50.0 µM). The growth inhibition in assay [5] (setting [7]) was 14%; in assay [5] (setting [8]), 97% (active); in assay [5] (at 50.0 µM) it was 77.5% (active); in assay [6] (setting [7]), 16%; in assay [6] (setting [8]) it was 88% (active); in assay [6] (at 50.0 µM) it was 89.3% (active).
On to `CC[C@](C)(O)C(=O)O[C@H]1C(=O)O[C@@H]2C[C@H]3C(C)=CC(=O)[C@@H](O)[C@]3(C)[C@H]3[C@@]4(O)OC[C@]32[C@@H]1[C@@H](C)[C@H]4O`, for which the growth inhibition in assay [1] (setting [7]) was 17%; in assay [1] (setting [8]) it was 94% (active); in assay [1] (at 50.0 µM), 68%; in assay [2] (setting [7]), 21%; in assay [2] (setting [8]), 90% (active); in assay [2] (at 50.0 µM) it was 46.6%. Further, the growth inhibition is 14% in assay [3] (setting [7]); 91% (active) in assay [3] (setting [8]); 61.8% in assay [3] (at 50.0 µM); 33% in assay [4] (setting [7]); 97% (active) in assay [4] (setting [8]); 71.6% (active) in assay [4] (at 50.0 µM). For the same compound, the growth inhibition in assay [5] (setting [7]) is 6%; in assay [5] (setting [8]), 97% (active); in assay [5] (at 50.0 µM) it was 70.3% (active); in assay [6] (setting [7]) it was 9%; in assay [6] (setting [8]), 94% (active); in assay [6] (at 50.0 µM), 74.3% (active).
As for `c1ccc(NC2=NCCN2)nc1`, the growth inhibition was -4% in assay [1] (setting [7]); 82% (active) in assay [1] (setting [8]); 14.4% in assay [1] (at 50.0 µM); -26% in assay [2] (setting [7]); 99% (active) in assay [2] (setting [8]); 34.2% in assay [2] (at 50.0 µM). For the same compound, the growth inhibition in assay [3] (setting [7]) is 11%; in assay [3] (setting [8]) it was 70% (active); in assay [3] (at 50.0 µM), 62.3%; in assay [4] (setting [7]) it was 24%; in assay [4] (setting [8]), 49%; in assay [4] (at 50.0 µM) it was 0.35%. For the same compound, the growth inhibition in assay [5] (setting [7]) was -8%; in assay [5] (setting [8]), 84% (active); in assay [5] (at 50.0 µM), 25.4%; in assay [6] (setting [7]) it was -13%; in assay [6] (setting [8]), 98% (active); in assay [6] (at 50.0 µM), 15.2%.
On to `N#CN(Cc1ccccc1)C(c1ccccc1)(c1ccccc1)c1ccccc1.[Cl][Sn]([c]1ccccc1)([c]1ccccc1)[c]1ccccc1`, for which the growth inhibition in assay [1] (setting [7]) is 99% (active); in assay [1] (setting [8]) it was 91% (active); in assay [1] (at 50.0 µM), 97.3% (active); in assay [2] (setting [7]), 100% (active); in assay [2] (setting [8]), 94% (active); in assay [2] (at 50.0 µM), 98.3% (active). For the same compound, the growth inhibition was 100% (active) in assay [3] (setting [7]); 91% (active) in assay [3] (setting [8]); 98% (active) in assay [3] (at 50.0 µM); 99% (active) in assay [4] (setting [7]); 85% (active) in assay [4] (setting [8]); 97.5% (active) in assay [4] (at 50.0 µM). Besides, the growth inhibition was 99% (active) in assay [5] (setting [7]); 87% (active) in assay [5] (setting [8]); 98.1% (active) in assay [5] (at 50.0 µM); 99% (active) in assay [6] (setting [7]); 88% (active) in assay [6] (setting [8]); 98% (active) in assay [6] (at 50.0 µM).
With `C[N+](C)(C)CC1CCC(C[N+](C)(C)C)C1=O` (configuration not stated), the growth inhibition was -1% in assay [1] (setting [7]); 6% in assay [1] (setting [8]); -1.75% in assay [1] (at 50.0 µM); 11% in assay [2] (setting [7]); 26% in assay [2] (setting [8]); -1.05% in assay [2] (at 50.0 µM). Moreover, the growth inhibition is 0% in assay [3] (setting [7]); -47% in assay [3] (setting [8]); -4.05% in assay [3] (at 50.0 µM); -7% in assay [4] (setting [7]); 5% in assay [4] (setting [8]); 16.3% in assay [4] (at 50.0 µM). The growth inhibition is -2% in assay [5] (setting [7]); 6% in assay [5] (setting [8]); 27.5% in assay [5] (at 50.0 µM); -3% in assay [6] (setting [7]); 3% in assay [6] (setting [8]); -14.2% in assay [6] (at 50.0 µM).
As to `O=P1(NCCCl)OC(c2ccccc2)=CCN1CCCl` (configuration not stated), the growth inhibition in assay [1] (setting [7]) is -1%; in assay [1] (setting [8]) it was -1%; in assay [1] (at 50.0 µM), 97.9% (active); in assay [2] (setting [7]), -5%; in assay [2] (setting [8]), 6%; in assay [2] (at 50.0 µM), 94.1% (active). The growth inhibition in assay [3] (setting [7]) was 1%; in assay [3] (setting [8]), -1%; in assay [3] (at 50.0 µM), 99% (active); in assay [4] (setting [7]) it was -2%; in assay [4] (setting [8]) it was 5%; in assay [4] (at 50.0 µM), 96% (active). In addition, the growth inhibition in assay [5] (setting [7]) was -2%; in assay [5] (setting [8]) it was -1%; in assay [5] (at 50.0 µM), 89.6% (active); in assay [6] (setting [7]), -3%; in assay [6] (setting [8]), 1%; in assay [6] (at 50.0 µM), 98.8% (active).
